Source: PubChem BioAssay AID411 (National Center for Advancing Translational Sciences (NCATS), 2006)
The campaign covered roughly 72,000 compounds. About 1,600 (2.2%) were called active. The call rests on the fitted dose curve; in most records, active means well fitted inhibition curve with a large enough effect; inconclusive means small, poorly fitted or top-dose-only effect; inactive means flat fitted curve, though single readings scatter. What follows is part of a selection rich in actives, with near analogues and random picks from the rest.

target: Luciferin 4-monooxygenase (Photinus pyralis) (UniProt P08659); assay: qHTS Assay for Inhibitors of Firefly Luciferase; conditions: purified firefly luciferase, luminescence, 8 min; series mostly up to 57.1 µM; further: nearly all actives have a fitted effect of over 40% in size
Sequence (P08659 whole entry, looked up): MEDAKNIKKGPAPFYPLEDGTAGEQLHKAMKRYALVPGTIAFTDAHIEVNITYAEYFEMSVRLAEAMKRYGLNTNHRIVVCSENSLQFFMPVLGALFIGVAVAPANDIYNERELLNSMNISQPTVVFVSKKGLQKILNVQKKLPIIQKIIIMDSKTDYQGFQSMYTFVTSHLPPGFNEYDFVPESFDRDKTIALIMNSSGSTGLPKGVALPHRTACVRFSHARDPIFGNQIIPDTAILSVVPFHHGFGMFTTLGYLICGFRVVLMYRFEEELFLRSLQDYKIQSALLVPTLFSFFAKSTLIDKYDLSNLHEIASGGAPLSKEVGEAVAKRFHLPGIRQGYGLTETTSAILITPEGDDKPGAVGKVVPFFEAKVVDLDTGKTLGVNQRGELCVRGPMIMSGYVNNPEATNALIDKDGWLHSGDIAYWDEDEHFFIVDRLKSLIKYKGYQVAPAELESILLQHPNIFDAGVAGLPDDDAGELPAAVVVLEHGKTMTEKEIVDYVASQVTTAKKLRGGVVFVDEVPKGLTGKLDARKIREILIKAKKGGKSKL
In short: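 Titration-based qHTS; buffer 50 mM imidazole pH 7.2, 50 mM KCl, 7 mM MgCl2, 10 uM ATP, 0.01% Tween 20, 0.05% BSA; luciferase/luciferin detector mix added after compound; 8 min, ambient; luminescence.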
On the % scale 0 is the no-effect control and ±100 the full control effect; potency means the concentration at half of the fitted maximal effect.

Potency, active:
O=C(Nc1cccnc1)c1noc2c1CCCCC2 12.6 µM, CCCCSc1nnc(-c2ccc(C)cc2)o1 15.8 µM, COC(=O)C1C(=O)c2c([nH]c(C(=O)OCCSC)c2C)CC1C (stereo unspecified) 7.94 µM, COc1ccc(-c2cn3ccsc3n2)cc1 3.98 µM, Cc1ccc(NC(=O)c2cc(-c3ccc(C)o3)nc3ccccc23)nc1 12.6 µM

Potency, inactive:
Cc1nc2ccc(NC(=O)N3CCC(c4ccccc4)C3)cc2nc1C (stereo unspecified), Cc1cc(=O)oc(C)c1C(=O)Nc1cnc2ccccc2c1, CN(C(=O)COc1ccccc1)c1nnc(-c2ccncc2)s1, CN(C(=O)c1ccno1)c1nnc(-c2cccnc2)s1, Cc1ccc(NC(=O)CSc2nnc(-c3cnccn3)n2Cc2ccco2)cc1C, Cc1ccc(C(=O)CSc2nc3ccccc3c(=O)n2N)o1, COc1ccc(-c2cc3n(n2)CCc2nc4ccccc4n2-3)cc1, Cc1ccc(S(=O)(=O)NCc2cn3ccsc3n2)c(C)c1, O=C(NCc1cn2ccsc2n1)Nc1ccc(Cl)cc1, CCOC(=O)Cc1csc(NC(=O)C(C)(C)C)n1, Brc1cccc(-c2nnc3n2CCC3)c1, CCOC(=O)Cc1csc(NC(=O)CSc2nc(C)cc(=O)[nH]2)n1, O=S1(=O)CCN2C(=N1)SC1=C2CCN(Cc2ccccc2)C1

Activity change, negative = inhibition, inactive:
CNc1nc(-c2ccccc2OC)nc2ccccc12 -0.211% [at 2.29 µM], Cc1nc2cnc(Nc3ccccc3)nc2n(Cc2ccc(F)cc2)c1=O -0.327% [at 11.4 µM], COc1ccc(OC)c([C@H](O)CNC(=O)CN)c1 3.26% [at 25.5 µM]
